Drawing on PubChem BioAssay (EPA / NIEHS), this text covers outcome and AC50 for 14 compounds.

Each structure is given as a SMILES string. Calls of active or inactive are those of the source. Rule for the calls: active = hit-call score of the fitted dose curve at least 0.9, where 1 is the maximum; inactive = score below 0.9.

The term AC50 denotes the concentration at which the activity in the assay is half-maximal.

The nature of the assay: Tanguay_ZF_120hpf_EDEM: Oregon State University Tanguay Lab 120 Hour Post-fertilization zebrafish Assay for Edema Malformation (AID 2284400). The procedure: Tanguay_ZF_120hpf is a whole embryo, multiplexed endpoint assay using zebrafish larvae exposed for 120 hours post fertilization on a 96-well plate.Tanguay_ZF_120hpf_EDEM is one of one assay component(s) measured or calculated from the Tanguay_ZF_120hpf assay. It is designed to make measurements of zebrafish development as detected with brightfield microscopy of developing zebrafish embryos.Data from the assay component Tanguay_ZF_120hpf_EDEM was analyzed into 1 assay endpoints. This assay endpoint, Tanguay_ZF_120hpf_EDEM, was analyzed in the positive analysis fitting direction relative to DMSO as the negative control and baseline of activity. Using a type of morphology reporter, gain-of-signal activity can be used to understand changes in developmentals as they relate to the whole embryo. To generalize the intended target to other relatable targets, this assay endpoint is annotated to the zebrafish development intended target family, where the subfamily is embryonic edema.
Zebrafish husbandry: Tropical 5D wild-type adult zebrafish were housed in at an approximate density of 1000 per 100 gallon tank at the Sinnhuber Aquatic Research Laboratory, Oregon State University, Corvallis, OR. Each tank was kept at standard laboratory conditions of 28C on a 14-h light/10-h dark photoperiod in fish water consisting of reverse osmosis water supplemented with a commercially available salt (Instant Ocean). Spawning funnels were placed into the tanks the night prior, and embryos were collected and staged. To increase bioavailability, the chorion was enzymatically removed using pronase (63.6mg/ml, >/= 3.5U/mg, Sigma-Aldrich: P5147) at 4 hours post fertilization (hpf) using a custom automated dechorionator.Chemical exposures: Six hpf dechorionated embryos were placed 1 embryo per well in a 96-well plate prefilled with 90 ul of EM using automated embryo placement systems (AEPS). Ten microliters of each row of dilution plate 2 was added to 2 exposure plates. The final DMSO concentration used was 0.64% (vol/vol). Thirty-two embryos were also exposed to 5uM trimethyltin chloride (positive control). Plates were sealed to prevent evaporation and foil covered to reduce light exposure and kept in a 28C incubator. Embryos were statically exposed until 120 hpf. At 24 hpf, embryos were assessed for photomotor response using a custom photomotor response analysis tool (PRAT) and for developmental toxicity endpoints (MO24: mortality at 24 hpf, DP: developmental progression, SM: spontaneous movement, and NC: notochord distortion). At 120 hpf, locomotor activity was measured using Viewpoint Zebralab and assessed for 13 endpoints. Zebrafish acquisition and analysis program (ZAAP), a custom program designed to inventory, acquire, and manage zebrafish data, was used to collect developmental endpoints as either present or absent (i.e., binary responses were recorded). If mortality occurred for an embryo (at either 24 or 120 hpf), the non-mortality endpoints were not measured.
Consider `CC(O)C(F)(F)C(F)(F)F` (centres undefined), for which the compound was called inactive. On the same count and under the same terms, the result for `COC(=O)C(F)(F)C(F)(F)OC(F)(C(F)(F)F)C(F)(F)OC(F)=C(F)F` (centres undefined) reads “inactive”. With `O=C(O)C(F)(F)OC(F)(F)C(F)(F)OC(F)(F)C(=O)O`, the compound was called inactive.

As to `O=C(O)C(F)(OC(F)(F)C(F)(F)C(F)(F)F)C(F)(F)F` (centres undefined), the outcome was inactive. Same read-out and setting: the result for `O=C(O)C(F)(F)C(F)(F)C(=O)O` reads “inactive”; that for `OCC(F)(F)OC(F)(F)C(F)(F)OC(F)(F)CO`, “inactive”. Turning to `OCC(F)(F)OC(F)(F)C(F)(F)OC(F)(F)C(F)(F)OC(F)(F)F`, the compound was called inactive.

Regarding `O=S(=O)(F)C(F)(F)C(F)(F)C(F)(F)C(F)(F)C(F)(F)C(F)(F)C(F)(F)C(F)(F)F`, the compound was classed as inactive. Take `FC(F)(F)C(F)(C(F)(F)F)C(F)(F)C(F)(F)CC1CO1` (centres undefined): the result was inactive. `C=CC(=O)OCC(F)(F)C(F)F`: the call was inactive. For `OCC(F)(F)OC(F)(F)C(F)(F)OC(F)(F)C(F)(F)OC(F)(F)CO`, the AC50 was 28.9 µM (active). On to `NC(=O)C(F)(F)C(F)(F)F`, for which the outcome was inactive. On the same count and under the same terms, the result for `O=C(O)C(F)(F)OC(F)(F)C(F)(F)OC(F)(F)F` reads “inactive”. On the same count and under the same terms, the result for `O=C(O)C=CC(F)(C(F)(F)F)C(F)(F)F` reads “inactive”.
